p53ts 32C kill = kills p53ts cells at the permissive temperature; H1299-p53A138V at 32C, ATP luminescence viability, 24 h; 130,000 compounds, 0.93% hits; Potency, µM (top dose mostly 46.1 µM), inactives show top-dose activity change, negative = cytotoxicity, most hits filed as cytotoxic;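 further: 0% = DMSO and -100% = full killing by reference compound; nearly all actives have a fitted effect of over 55% in size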
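Viability by ATPlite luminescence after 24 h compound treatment (up to 46 uM) at the permissive 32C. Cells are H1299 carrying p53 A138V. Scale runs from DMSO basal to 100 uM tamoxifen as full kill; AC50 from Hill fits.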
Peg3 imprint = genomic imprint erasure induction; mouse ES Peg3-LacZ reporter, beta-gal luminescence, 40 h; Potency, µM (titrated, usually from 60.7 µM), for the others: at the top dose activity change, positive = activation, most hits filed as activators; 110,000 compounds, 0.02% hits
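Imprint erasure is scored as LacZ activity from the silenced maternal Peg3 allele in feeder-free female ES cells cultured 40 h with LIF. Luminescence is normalized to in-plate negative controls and fitted to the Hill equation.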
IkB signaling = inhibitors of IkB signaling in ABC-DLBCL cells; ABC-DLBCL IkBa-CBG/CBR dual luciferase ratio, 4 h; response scale: scaled: untreated 0%, proteasome inhibitor 100%; Potency, µM (titrated, usually from 57.1 µM), for the others: at the top dose IkBa stabilization activation; 110,000 compounds, 0.04% hits; active means well fitted curve in the direction sought with a large enough effect in the signal ratio, not every such curve was filed as active; inconclusive means small, poorly fitted or top-dose-only effect, or a change in a side signal; the % refers to the signal ratio;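 further: the direction sought is a rising ratio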
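Curves were fitted separately to fusion (green), unfused (red) and ratio luminescence, then classed by r2, magnitude and activity. Cells: OCI-Ly3, 4 h compound plus doxycycline at 37C; 10 uM MG-132 defined full response.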
p53ts 39C kill = cytotoxicity in p53ts cells at nonpermissive temperature; H1299-p53A138V viability at 39C, ATP luminescence, 24 h; Potency, µM (titrated, usually from 46.1 µM), without a hit: top-dose activity change, negative = cell killing, hits mostly cytotoxic; 130,000 compounds, 1.5% hits; further: on the % scale 0 is the no-effect control and ±100 the full control effect; nearly all actives have a fitted effect of over 55% in size
* = called active by the depositor; ? = inconclusive; . = not tested or not shown; [ ] = dose if it differs, or a comment. A selection: hits, their analogues and other compounds. The true share with any hit is near 1.8%. Unless noted, the call rests on the fitted dose curve; in most records, active means well fitted curve in the direction sought with a large enough effect; inconclusive means small, poorly fitted or top-dose-only effect, or another doubt; inactive means no such curve, though single readings can be large; an effect the other way counts as inactive or inconclusive. Potency means the concentration at half of the fitted maximal effect.

SMILES	p53ts 32C kill	Peg3 imprint	IkB signaling	p53ts 39C kill
CCN1CCN(c2cc(C)c3cc(NC(=O)/C=C/c4cccc(Cl)c4)ccc3n2)CC1	?	-20%[10.9 µM]	?	3.2µM*
Cc1cc(Nc2cccc(C(F)(F)F)c2)nc2ccc(NC(=O)c3cccnc3)cc12	13µM*	.	.	.
CCCCC(CC)CN=C(N)NC(N)=NCCCCCCN=C(N)NC(N)=NCC(CC)CCCC (configuration not stated)	16µM*	-34%	.	?
c1cncc(Nc2nc(-c3cccnc3)cs2)c1	9%	-15%	-9%	2%
COc1ccccc1C(=O)OCc1cc(=O)n2c(C)csc2n1	?	-24%[10.9 µM]	?	0.13µM*
CCOC(=O)CNc1nc(C(C)(C)C)nc2c1nnn2Cc1ccccc1Cl	-8%	-17%	1%	3%
CC(C)c1ccc(C2c3c(-c4ccccc4O)n[nH]c3C(=O)N2CCc2ccccc2)cc1 (configuration not stated)	-11%	-8%[10.9 µM]	?	25µM*
Cc1ccc(C)c(Nc2nn3c(=O)c4ccc(C(=O)NCc5cccs5)cc4nc3s2)c1	16µM*	-5%[10.9 µM]	?	?
CC(C)Oc1cccc(C(=O)Nc2ccc(CN3CCOCC3)cc2)c1	-16%	-3%	?	-20%
COc1ccc(-c2nc(SCC(=O)N3CCN(c4ccc(F)cc4)CC3)n[nH]2)cc1	4%	22%[10.9 µM]	1%	-4%
NCCCCCCNS(=O)(=O)c1cccc2c(Cl)cccc12	-9%	?	?	32µM*
O=C(c1cc(-c2ccc(F)cc2)on1)N1CCCC1	16µM*	-65%	?	10µM*
CN(C)CCC(=O)[C@@]1(O)CC[C@H]2[C@H]3CC=C4C[C@@H](O)CC[C@]4(C)[C@H]3CC[C@]21C	9%[9.22 µM]	-28%[10.9 µM]	5µM*	-5%[9.22 µM]
Nc1nc(-c2ccc3c(c2)CCCC3)cs1	?	7%	-1%	13µM*
CCCOCc1cc(CN2CCN(c3ccccc3OC)CC2)c(O)c2ncccc12	16µM*	-39%[10.9 µM]	?	10µM*
CC(=NCc1ccco1)c1c(O)n(C2CCCCC2)c(=O)[nH]c1=O	9%	-10%	-3%	8%
CN(C)c1ccc(-c2nc(NC3CCNCC3)c3ccccc3n2)cc1	?	-45%	0%[11.4 µM]	10µM*
c1csc(-c2nc3ccccc3[nH]2)c1	-21%	-73%	2%	-15%
O=c1c(-c2ccc(Br)cc2)coc2c(CN3CCOCC3)c(O)ccc12	-4%	5%	0%	-2%
Cc1ccc(CNS(=O)(=O)c2ccc3[nH]c4c(c3c2)CCCCC4)cc1	-2%	-5%[10.9 µM]	?	20µM*
COc1ccccc1Nc1c2c(nc3ccc(NC(=O)/C=C/c4cccc(OC)c4OC)cc13)CCCC2	-6%	-33%[10.9 µM]	?	-25%
COC(=O)CN1C(=O)C(C)(C)c2cc(S(=O)(=O)Nc3ccc(Br)cc3F)ccc21	4%	-6%[10.9 µM]	0%	-33%
O=C(N/N=C/c1sc2ccccc2c1O)c1ccccc1	.	.	.	7.1µM*
COc1ccc(Nc2c3c(nc4ccc(NC(=O)/C=C/c5cccc(OC)c5OC)cc24)CCCC3)cc1OC	10µM*	-34%[10.9 µM]	?	10µM*
Cc1ccc(CNc2nc(-c3ccco3)nn2C(=O)c2ccccc2[N+](=O)[O-])cc1	?	-21%[10.9 µM]	-1%	10µM*
SMILES	p53ts 32C kill	Peg3 imprint	IkB signaling	p53ts 39C kill
CC(=O)c1cccc(NC(=O)C2CCCN(S(=O)(=O)c3ccccc3)C2)c1 (configuration not stated)	1%	-3%	-3%	-8%
O=C(NCCc1ccccc1F)C1CCCN1S(=O)(=O)c1ccc2ccccc2c1 (configuration not stated)	-7%	.	.	7%
COc1ccc(NC(=O)c2ccc(-c3ccc(-c4noc(C)n4)cc3C)cc2)cc1OCCN(C)C	25µM*	-34%	?	7.9µM*
CC1(C)CC(=O)C2=C(C1)OC1=C(C(=O)CC(C)(C)C1)C2c1ccc(O)cc1O	25µM*	-32%	?	145%
Cc1ccc2c(c1)[C@H]1OCC[C@H]1[C@@H](c1ccncc1)N2	-4%	2%	-3%	11%
O=C(c1ccc(Br)o1)N1CCN(c2ccc3nnc(-c4ccccc4)n3n2)CC1	13µM*	-39%	?	-5%
CN(C)S(=O)(=O)c1ccc2nc(NC(=O)c3cccnc3)sc2c1	16µM*	-55%	-1%	?
Cc1ccc(O)c(C(=O)CC(=O)c2cccc(F)c2)c1	-14%	-25%	-2%	-11%
CC1CCN(C(=O)CSc2c3c(nc4cc(Cl)ccc24)CCCC3)CC1	-28%	7%[10.9 µM]	?	16µM*
COc1ccc(CNc2ncnc3c2cnn3-c2ccc(C)c(C)c2)cc1	-4%	-12%[10.9 µM]	-1%	-25%
